Assay results taken from PMC12136788.
Substitutions are numbered along the chain they refer to. In all, about 24,000 sequences were measured (“enrichment r”: median about 0.99, highest 2% from about 3.7 on). For the sample, the highest values were picked, then their nearest neighbours and some sequences at random.

T1: UNK ZnF1-3 (human, UniProt Q9C0B0 31-174)
T1 sequence: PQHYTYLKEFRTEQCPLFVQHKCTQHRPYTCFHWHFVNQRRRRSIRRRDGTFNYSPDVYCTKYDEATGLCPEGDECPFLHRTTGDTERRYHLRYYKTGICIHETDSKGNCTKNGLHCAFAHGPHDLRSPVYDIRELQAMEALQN

B1: chr6:53132721:53132722:-_ENSG00000012660_ENST00000304434|hu_hu|FALSE|FALSE (ssRNA)
RNA: GGGAGUUCUACAGUCCGACGAUCUUACCUGUUUGACCACUGCCUCAAAUGUGUGAGAUGUGAUUUUAUGAUAAGCAGUCUAUUAUUUUUAAACAAGAGGUUCUAAACACAUCUUUAGAUUCUAAGCAGAAAGAAAUUACAAGUCAACAGAGGAUUGAGCAUCA
B2: chr7:90019461:90019462:+_ENSMUSG00000057706_ENSMUST00000082237|mus_mus|FALSE|FALSE (ssRNA)
RNA: GGGAGUUCUACAGUCCGACGAUCCGUCACAAUCGUGUGAUUAUUAAAAUAAUACAGUGUUCUUUGCCAUAAGGCCAUACUAAAAAUAAAAAGAUUUAACCCAGCUACAAAAAAGUUCACUGAACUUAAAUUAAAAUACUUGUACAACAGAGGAUUGAGCAUCA
B3: chr7:90019461:90019462:+_ENSMUSG00000057706_ENSMUST00000082237|mus_hu|FALSE|FALSE (ssRNA)
RNA: GGGAGUUCUACAGUCCGACGAUCCGUCACAAUUGUGUGAUUAUUAAAAUAAUACAGUGUUCUUUGCCAUAAGGCCAUACUAAAAUAAAAAGAUUUAACCCAGCUACAAAAAAGUUCACUGAACUUAAAUUAAAAUACUUGUAACAACAGAGGAUUGAGCAUCA
B4: chr11:120466956:120466957:+_ENSMUSG00000025135_ENSMUST00000093140|mus_mus|FALSE|FALSE (ssRNA)
RNA: GGGAGUUCUACAGUCCGACGAUCCAAGCAGAGGCCUCCAGCACGGCUCGGAACUGUAAUGAGUUUUACUUAUUGAAUAAAGUGUCAAUGUGAUGGGAAAACAAAACAGUCAGCAAAGCUCCUUUCAACCUUGUCCCAGCCAAACAACAGAGGAUUGAGCAUCA
B5: chr15:88518400:88518401:-_ENSMUSG00000022387_ENSMUST00000109381|mus_hu|FALSE|FALSE (ssRNA)
RNA: GGGAGUUCUACAGUCCGACGAUCCCCGUCUUAUUAAAUAAGUGGUACUCUGUGUAAAGAGCAUGAUUUACAAAAUUAUUAAACAUUCAAAAGUCUUUAAGAAAAAGCUACAUAUCAAAGAAAGUGACGCCAGCAGCACGGCCUCAACAGAGGAUUGAGCAUCA
B6: chr15:88518400:88518401:-_ENSMUSG00000022387_ENSMUST00000109381|mus_mus|FALSE|FALSE (ssRNA)
RNA: GGGAGUUCUACAGUCCGACGAUCCCCGUCUUAUUAAAUAAGCGGUACUCUGUGUAAAGAGCAUGAUCUACAAAAUUAUUAAACAUUCAAAAGUCUUUAAAAAAAAAAAAAAACCCUACAGAUUAGAAUAAGUGAGGCCUCGGCCAACAGAGGAUUGAGCAUCA
B7: chr14:35505469:35505470:+_ENSMUSG00000041408_ENSMUST00000048263|mus_hu|motif|central (ssRNA)
RNA: GGGAGUUCUACAGUCCGACGAUCCUGUAUGGUAACAUUACAAACUGACAAGCAAGAUGGAUGUAAAACAGUGUAAUCUCGGGUCCGUCCAACUGUCCCUCUAAAACUGGUCCCACAACUUACACCCCCUUUCUUUGCCUGAUUCAACAGAGGAUUGAGCAUCA
B8: chr6:72561926:72561927:-_ENSMUSG00000056429_ENSMUST00000070524|mus_mus|motif|central (ssRNA)
RNA: GGGAGUUCUACAGUCCGACGAUCGUAAAUAAAACAUCACCAGAGGAGAGUGUCAUCAAAGUGCCGGUGCAAAACCUGAAGCGGUCCCAUCUCUGCCAGCCCAGACUUGCCACCAAACCCCAGAGGAGGUCACAGUCUUUUCAUCAACAGAGGAUUGAGCAUCA
B9: 130210676_130211900_346_CDS_ENSG00000197958_ENST00000361436|human|control|control (ssRNA)
RNA: GGGAGUUCUACAGUCCGACGAUCAAAAGUGAUAUUCCCACUGUGUUUAAUGUUUUUCUGUUUCUUUCUGUCUCUUGGUGGUUCCUUGAGGGCUUUGAUGAUCAGGGCAGAGGCAGAAGGCACCACCUCAAUCUGGGCCUGUCUCAACAGAGGAUUGAGCAUCA
B10: chr8:80553714:80553715:+_ENSG00000104435_ENST00000220876|hu_mus|FALSE|FALSE (ssRNA)
RNA: GGGAGUUCUACAGUCCGACGAUCAGCCUCCAGCUUUUUCUGAAUCUCCUCCAGAGACAGGUCUUUCUUCUUUGGAGAAGCUAGAGUUCGUGGAGCUUCUGAGAUGGGAGAUGGUGGCUUCAAGAUCAGCUCAAAAGCCUGGCCCAACAGAGGAUUGAGCAUCA
B11: chr2:153237265:153237266:-_ENSMUSG00000061411_ENSMUST00000109784|mus_mus|mus_mus_mus_hu_False|8_78 (ssRNA)
RNA: GGGAGUUCUACAGUCCGACGAUCAAAAAAAAAAAAAAAAAAGUGUCCUUGUGCCCAAAGUCUCAGAUGCUUGGAGUGUGGCUAGAAACAGCUCUUUUGGAUCCCACCUCUUUCAAAAACAAAAUGUCCAACUGGUGGAGGCAGCAACAGAGGAUUGAGCAUCA
B12: chr2:153237265:153237266:-_ENSMUSG00000061411_ENSMUST00000109784|mus_mus|mus_mus_mus_hu_False|8_28 (ssRNA)
RNA: B11 RNA with A66G, A115G
B13: chr2:153237265:153237266:-_ENSMUSG00000061411_ENSMUST00000109784|mus_mus|mus_mus_mus_hu_False|1_8 (ssRNA)
RNA: B11 RNA with A66G, G137A, A138G, G140C, C141A, A142G
B14: chr2:153237265:153237266:-_ENSMUSG00000061411_ENSMUST00000109784|mus_mus|mus_mus_mus_hu_False|8_58 (ssRNA)
RNA: B11 RNA with A66G, U78C, G79A
B15: 26295160_26295280_2512_CDS_ENSMUSG00000026924_ENSMUST00000091252|mouse|control|control (ssRNA)
RNA: GGGAGUUCUACAGUCCGACGAUCUCCCUUUUCUGGAUGAUGAACAACCUCUGAAGGUUUUGGUUUUACAGGAACAUAAAGUGCAGGGGCAGCAGGGGCUAGAAGGACAUUGCCACCAAAAUCUGGCAGCUCAUUUUGUGCCCACAACAGAGGAUUGAGCAUCA
B16: 1003750_1005305_5821_CDS_ENSG00000060237_ENST00000535572|human|control|control (ssRNA)
RNA: GGGAGUUCUACAGUCCGACGAUCAUGAACAGACUUUGCAUCUUCUGACUUAUUUUUACCCUCUUUCUGGGCACCGUCUGCUGCAACAGAAACCUGAAAUCGUCCCAUCUUAAAAACACCAGCUCCUGAACUAGUUGCUAGGACCAACAGAGGAUUGAGCAUCA
B17: 9430860_9430980_9933_3pUTR_ENSMUSG00000040209_ENSMUST00000041124|mouse|control|control (ssRNA)
RNA: GGGAGUUCUACAGUCCGACGAUCUUUAAAAAGAACCAACUACUAUUUGACUCUAACCCAAUCCUUCAGUAUCUGGUAUGCGCUUUGUUUUUUCCCUUGCUAACACUAGGCCCUUUCUGUGCACUGCCAGCCAAGCACAGGCAGCAACAGAGGAUUGAGCAUCA
B18: 93812015_93812135_631_5pUTR_ENSG00000117505_ENST00000370272|human|control|control (ssRNA)
RNA: GGGAGUUCUACAGUCCGACGAUCGAUUUCUCAAAAAGUCGCCCUCGGAGAGUGAUCCCGGGGGGUGCUUUGCGAAGAGGGUGCAGAAAAUGAACGGAGGAGCAGCUGGCUUGAGGGCUGGGAACACUCGCGUGUGUGAGAGAUCAACAGAGGAUUGAGCAUCA
B19: chr5:128448638:128448639:+_ENSG00000066583_ENST00000173527|hu_mus|hu_hu_hu_mus_False|28_28 (ssRNA)
RNA: GGGAGUUCUACAGUCCGACGAUCGGCACUCGCCUUAAUUAGGUUCUGAAUUUCCUUGAACUUCGGGUGGUCUUUGUCAGCCACCAGCUGUAGGAGGACAGCCUCACUCGUGGUCACGAUGAUCCCAGUGCGGGCAAGACGCUCCAACAGAGGAUUGAGCAUCA
B20: chr15:12740188:12740189:-_ENSMUSG00000022195_ENSMUST00000057256|mus_hu|FALSE|FALSE (ssRNA)
RNA: GGGAGUUCUACAGUCCGACGAUCAUAAAUGAAGUAUGAAUGAAUCUCAUACAGCUCAACAGACCUGGGGGAAAAGUGAAGACAAACAAACAAACAAACAAAAAAAAAAACAAAACCCUAAAAAAUACUUAAGGAAGACAGAUACAACAGAGGAUUGAGCAUCA
B21: 176792147_176792267_4022_3pUTR_ENSG00000144320_ENST00000272748|human|control|control (ssRNA)
RNA: GGGAGUUCUACAGUCCGACGAUCACAUGAUAGGGAGUAAAAGGCAGAGGCCAGCUUCAGAUGGGGAGUUUGGGAAGGCAUCUCUCUGAGGAGGCAAAAUUUAAGCUGAAAUCUGAGGCAGGAAAGGGCAUGGUCAGAGAACUGCAACAGAGGAUUGAGCAUCA
B22: chr2:47635579:47635580:+_ENSG00000095002_ENST00000543555|hu_hu|motif|central (ssRNA)
RNA: GGGAGUUCUACAGUCCGACGAUCACUCUAUACUGACGAACCAGAAGAAGAUCUUUUACAAAAGAUUCAAAAUUCAUUUUACGGAGCACAACACUCUGCAGAUUCUUUGCUCCUGCCGGCCCCAUGUACUUGAUCACCCCCUGGCAACAGAGGAUUGAGCAUCA
B23: chr4:103718443:103718444:-_ENSG00000109332_ENST00000394803|perfect_dup|FALSE|FALSE (ssRNA)
RNA: GGGAGUUCUACAGUCCGACGAUCAAAGCUGGAAGAACUUAAGUCUUCUCAGAUGAGCAUGUGAAUGAAUGGAGGGAGGUAAACAAAAAAUAAAAUUAAAAAAGAUGAGGUCUGAUAGGGGAGCAGCCGGAUAAGAAAAUCAAACAACAGAGGAUUGAGCAUCA
B24: chr9:15453159:15453160:+_ENSG00000164975_ENST00000490969|hu_hu|FALSE|FALSE (ssRNA)
RNA: GGGAGUUCUACAGUCCGACGAUCAUGAUGCACAAGCCUUAUGUCAGUAAUGACAAUGACAUGUUCACAGUCUCCCUGAUGACAGUAUAAGUAAGGAAAACCCAGUUUAAUACACAAGUCAUUGAAGGUGAAAUCUUCCAUUCUCAACAGAGGAUUGAGCAUCA
B25: chr4:117881997:117881998:-_ENSMUSG00000033295_ENSMUST00000150096|mus_hu|FALSE|FALSE (ssRNA)
RNA: GGGAGUUCUACAGUCCGACGAUCCAGAAGUCAUACAAAAUAAGGAUCCAAAGUGAACUCAAGAAAAAAAAAAACAAAACAAAAUAAACCCCAACCCCUACAGUGGCCCAUUCUGCAGAUACGGAUUCGCGAAAGGAAAAAUCACAACAGAGGAUUGAGCAUCA
B26: chr6:48548902:48548903:+_ENSMUSG00000052751_ENSMUST00000163452|mus_mus|FALSE|FALSE (ssRNA)
RNA: GGGAGUUCUACAGUCCGACGAUCAAGGAACAAAACAAGACCCAGUAGGCAGAAGUCAUAGGAAAGCAGAAUCCAAUCACUAUAAGUAAGAAAUGUCUAACAAUUAGACUCGCCCUACGAUAGAAGUAGUGCCUUCUGGAGGUACAACAGAGGAUUGAGCAUCA
B27: chr10:60895279:60895280:-_ENSMUSG00000020091_ENSMUST00000020288|mus_mus|FALSE|FALSE (ssRNA)
RNA: GGGAGUUCUACAGUCCGACGAUCACUGGAAGAUGUUUUGUUAAAAAAGUUGUAGUUCAAAAUUGUACUGAAAACUUAUCUAAAAAUAGGUCUGUAGUCAUCUUAAAAAUAAAAGGUCUCUCCUCUGAUAAGGAGAGACUGAUACAACAGAGGAUUGAGCAUCA

Molecular target: T1, UNK ZnF1-3
Test: nsRBNS (natural sequence RNA bind-n-seq); RBNS binding buffer (assumed for nsRBNS): 25 mM Tris pH 7.5, 150 mM KCl, 3 mM MgCl2, 0.01% Triton X-100, 500 ug/ml BSA, 20 U/ml SUPERase-In, 4 C; UNK is unkempt and MSI1 is Musashi-1; names of the RNAs are library labels; protein concentration not given here; high values mean tight binding

Row | Binder | binding signal [enrichment R]
1 | B1 | 1.61
2 | B2 | 3.43
3 | B3 | 3.55
4 | B4 | 1.39
5 | B5 | 10
6 | B6 | 6.27
7 | B7 | 1.1
8 | B8 | 3.38
9 | B9 | 0.682
10 | B10 | 0.56
11 | B11 | 4.8
12 | B12 | 3.73
13 | B13 | 4.46
14 | B14 | 3.36
15 | B15 | 1.58
16 | B16 | 1.34
17 | B17 | 0.957
18 | B18 | 1.73
19 | B19 | 0.734
20 | B20 | 6.86
21 | B21 | 3.56
22 | B22 | 1.41
23 | B23 | 21.1
24 | B24 | 1.02
25 | B25 | 7.45
26 | B26 | 2.2
27 | B27 | 0.617
